From PubChem BioAssay (NCI)
Compounds without any hit were thinned out: in the full panel of roughly 79,000, 15% have a hit. Cut-off read from the data, not from the text of the source: active = growth inhibition above about 70%; inactive = the rest.

Columns and labels:
[1] = NCI Yeast Anticancer Drug Screen. Data for the rad50 strain (AID 155);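 note: 0% = growth of vehicle-only cultures of the same strain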; conditions: S. cerevisiae rad50 strain growth inhibition; at 50.0 µM; active compounds read high
How it was run: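 Compounds were tested on a yeast strain with an engineered DNA damage repair alteration; the reported value is growth inhibition normalised to vehicle treatment.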

[2] = NCI Yeast Anticancer Drug Screen. Data for the mec2-1 strain (AID 157); conditions: S. cerevisiae mec2-1 strain, at 50.0 µM, active compounds read high
How it was run: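 Readout is yeast growth inhibition, normalised to vehicle-treated controls, in the mec2-1 strain exposed to compound.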

[3] = NCI Yeast Anticancer Drug Screen. Data for the sgs1 mgt1 strain (AID 161);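 note: 0% = growth of cultures given vehicle only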; conditions: S. cerevisiae sgs1 mgt1 strain, at 50.0 µM, active compounds read high
How it was run: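 Yeast cells carrying a defined DNA-repair defect were exposed to test compounds. Growth inhibition was measured relative to vehicle-treated controls.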

[4] = NCI Yeast Anticancer Drug Screen. Data for the cln2 rad14 strain (AID 165);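 note: 0% = growth equal to vehicle treated cultures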; conditions: S. cerevisiae cln2 rad14 strain, at 50.0 µM, active compounds read high
How it was run: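 Relative to vehicle controls, growth inhibition of compound-treated cln2 rad14 yeast was recorded.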

[5] = NCI Yeast Anticancer Drug Screen. Data for the mlh1 rad18 strain (AID 175); conditions: S. cerevisiae mlh1 rad18 strain growth inhibition; at 50.0 µM; active compounds read high
How it was run: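 Test agents were incubated with a yeast strain of defined genotype (DNA damage repair defect). Inhibition of growth was derived by comparison with vehicle-exposed cultures.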

[6] = NCI Yeast Anticancer Drug Screen. Data for the bub3 strain (AID 167); conditions: S. cerevisiae bub3 mutant strain, at 50.0 µM, active compounds read high
How it was run: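 Growth of a checkpoint-deficient yeast mutant is measured after compound exposure. Values represent inhibition relative to vehicle.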

Measured: growth inhibition

Nc1ccc(N(C(=O)c2ccccc2)C(=O)c2ccccc2)c(-c2ccccc2)c1
inactive: [1] 19.9% | [2] 8.95% | [3] 6.15% | [4] 3.35% | [5] 22.9%

CCOC(=O)C1=CCOc2cc(N(C)C)ccc21
inactive: [1] -9.25% | [2] 9.15% | [3] -1.25% | [4] 32.4% | [5] -6.9%

Cc1ccc(C2(C)CC/C(=N/N=C3/CCC(C)(c4ccc(C)c(C)c4)c4cc(C)c(C)cc43)c3cc(C)c(C)cc32)cc1C (stereo not drawn)
inactive: [1] -17% | [2] -13.8% | [3] -27.9% | [4] -40.6% | [5] -12.4%

O=C1CC[C@@H](S(=O)(=O)c2ccccc2)[C@@H](/C=C/c2ccccc2)O1
inactive: [1] -26.8% | [2] -1.75% | [3] 7.15% | [4] -12.8% | [5] -6.7%

NC1C(O)OCC(O)C1O (stereo not drawn)
inactive: [1] -0.35% | [2] 9.3% | [3] 10.2% | [4] 7.25% | [5] 23.1%

[N-]=[N+]=Nc1ccccc1C(=O)NCCCNC(=O)c1ccccc1N=[N+]=[N-]
inactive: [1] -0.25% | [2] -23.1% | [3] 25% | [4] 1.8% | [5] 16%

COC(=O)C1=C(C)N(NC(=O)Nc2ccccc2)C2(N)N(NC(=O)Nc3ccccc3)C(C)=C(C(=O)OC)C12C(=O)OC (stereo not drawn)
inactive: [1] -8.9% | [2] 5.1% | [3] 3.55% | [4] 2.2% | [5] -2.8%

O=C(CN1CCN(c2ccccc2)CC1)n1nnc2ccccc21
inactive: [1] -9.4% | [2] -3.9% | [3] -3.6% | [4] -13.8% | [6] -31.5% | [5] -6%

CC(=O)CC(=O)Nc1ccc(NC(=O)CC(C)=O)cc1
inactive: [1] -13.5% | [2] -30.9% | [3] -21.1% | [4] -0.55% | [5] -15.9%

COc1ccc(C(=O)CC(C#N)c2ccc(OC)cc2)cc1 (stereo not drawn)
inactive: [1] -6.5% | [2] 3.25% | [3] 0.55% | [4] -21.2% | [5] -1.35%

N#CCC(=O)NCc1ccncc1
inactive: [1] -13.8% | [2] -50.4% | [3] -24.7% | [4] 7.85% | [6] -41% | [5] -13.1%

CCN(CC)C(=O)c1c2nc3c(C(=O)N(CC)CC)ccc(C)c3oc-2c(C)c(=O)c1N
inactive: [1] 24.6% | [2] 7.35% | [3] 7.85% | [4] 19.9% | [5] 20.2%

O=S1(=O)NC2CCC3NS(=O)(=O)NC4CCC(N1)N4S(=O)(=O)N23 (stereo not drawn)
inactive: [1] -3.75% | [2] -17.4% | [3] -4.1% | [4] 6.6% | [5] -8.25%

CCCP1(=O)C=C(C)C(=C(Cl)Cl)C(C)=C1 (stereo not drawn)
inactive: [1] 6.9% | [2] -19.2% | [3] -7.55% | [4] 13.6% | [5] 6.4%

CC(C)=CCC\C(C)=C/C=C/C(C)=C\C=C\C(C)=C/C=C/C=C(C)\C=C\C=C(C)/C=C/C=C(/C)CCC=C(C)C
inactive: [1] 7.15% | [2] -30.8% | [3] -29% | [4] 30.9% | [5] 20.2%

CN1C(c2ccccc2)=C(C#N)C(=O)CC(c2ccc(Cl)cc2)N1C (stereo not drawn)
inactive: [1] -7.75% | [2] 0.05% | [3] -4.75% | [4] -15.8% | [5] 2.65%

CC/C=C\C/C=C\C/C=C\CCCCCCCC(=O)OC(COC(=O)CCCCCCCCCCCCCCCCC)COC1OC(CO)C(O)C(O)C1O (stereo not drawn)
inactive: [1] 38.4% | [2] 8.55% | [3] 31.8% | [4] -3.4% | [5] 33.4%

CCCCOC(=O)NCNC(=O)OCCCC
inactive: [1] 23.2% | [2] -7.1% | [3] -2.1% | [4] -15% | [5] 14.9%

O=C(Cn1c(C(=O)c2ccccc2)nc2ccccc21)c1ccccc1
inactive: [1] -39.2% | [2] -16.6% | [3] -32.8% | [4] -8.95% | [5] -18%

O=C1CN(Cc2ccccc2)CCO1
inactive: [1] 4.95% | [2] -4.3% | [3] -3.55% | [4] 0.9% | [5] 1.4%

NC(=S)N/N=C/C=C/c1ccco1
inactive: [1] 8.9% | [2] 0.25% | [3] 30.6% | [4] -41.5% | [5] 52%

O=C(NC(=S)Nc1cccc2ccccc12)c1ccccc1F
inactive: [1] 30.9% | [2] 15.1% | [3] 37.1% | [4] 5.3% | [5] 28.4%

C=C(C)c1ccccc1S(=O)(=O)c1ccccc1C(C)(C)O
inactive: [1] -23.4% | [2] 5.1% | [3] 6.25% | [4] 55.1% | [5] 9.1%

O=C1/C(=C/c2ccc(Cl)c(Cl)c2)CCC/C1=C\c1ccc(Cl)c(Cl)c1
inactive: [1] 30.4% | [2] -5.85% | [3] 2.7% | [4] 2.95% | [5] 1.2%

CC1(C)CCCc2c(-c3ccccc3)cc3c4ccccc4cc[n+]3c21
inactive: [1] -8.5% | [2] -5.55% | [3] -14.6% | [4] -21.6% | [5] -14.1%

CCOc1ccccc1N(CCN(C)C)C(=O)C(c1ccccc1)c1ccccc1
inactive: [1] 20.9% | [2] -18.7% | [3] 1.05% | [4] -7.7% | [5] 31.8%

CCN(CC)c1ccc(C)cc1Cl
inactive: [1] -5.7% | [2] 7.5% | [3] -12.2% | [4] -16.8% | [5] 5.55%

Cc1ncc(CO)c(Cc2ccc(N(C)C)cc2)c1O
inactive: [1] 3.15% | [2] -2.25% | [3] -5.9% | [4] -2.25% | [5] 1.8%

Cc1ccc(/C(O)=C/c2nc3c(nc2NC24CC5CC(CC(C5)C2)C4)c(=O)oc2ccccc23)cc1
inactive: [1] 5.65% | [2] -0.65% | [3] -6.7% | [4] -3.7% | [5] 1.85%

COn1c2ccccc2c2c1cc1ccccc1[n+]2[O-]
inactive: [1] -7.15% | [2] -5.95% | [3] -8.9% | [4] -52.5% | [6] -9.65% | [5] -13.4%

Cc1cc(Cl)c(Cl)cc1NC(=O)c1ccc(Cl)c(Cl)c1
inactive: [1] 5.15% | [2] 23.4% | [3] 9.9% | [4] -3.25% | [5] 5.2%

CCCC(=O)NC(Nc1cc(C)ccn1)(C(=O)OCC)C(F)(F)F (stereo not drawn)
inactive: [1] -4.85% | [2] 8.5% | [3] 9.1% | [4] 7.4% | [5] -31.9%

CC1(C)S/C(=C\c2ccccc2)c2nc3ccccc3c(=O)n21
inactive: [1] -6.8% | [2] -7.2% | [3] -16.1% | [4] 2.3% | [5] -21.4%

CCc1cccc(CC)c1NC(=S)NC(=O)c1ccc(Br)cc1
inactive: [1] -5.3% | [2] -1.25% | [3] -7.9% | [4] 8.3% | [5] -9.75%

CC1OC(=O)c2cc3ccccc3cc2O1 (stereo not drawn)
inactive: [1] -8% | [2] -6.15% | [3] 5.95% | [4] -31.1% | [5] -0.45%

C1CCC2CC(NC3=NCCO3)CCC2C1 (stereo not drawn)
inactive: [1] 8.85% | [2] 21.1% | [3] 0.35% | [4] -7% | [5] -85.6%

O=C(NC(Cc1ccccc1)C(=O)O)c1ccccc1 (stereo not drawn)
inactive: [1] 4% | [2] 4.9% | [3] 24.1% | [4] -1.6% | [5] 1.55%

Cc1[nH]c2ccccc2c1C(=O)Cc1ccc(Cl)cc1Cl
inactive: [1] -3.6% | [2] 31.8% | [3] 32.2% | [4] -4.35% | [5] 33.4%

C=CC1(C)CCC2C(=CCC3C2(C)CC(O)C(O)C3(C)COC2OC(C(=O)O)C(O)C(O)C2O)C1 (stereo not drawn) (tested in a mixture with another compound)
inactive: [1] 16.1% | [2] -3.55% | [3] -6.9% | [4] 18.3% | [5] -67.3%

O=C(NCCN1CCCC1)Nc1ccccc1
inactive: [1] -3.2% | [2] -20.2% | [3] -17.2% | [6] 2.3% | [5] 8.45%

CCNS(=O)(=O)c1cc(C(=O)O)cc(C(=O)O)c1
inactive: [1] 6.9% | [2] -7.6% | [3] -4.95% | [6] -5.55% | [5] 0.15%

O=C1c2ccccc2C(=O)N1N1C(=O)C2C3CCC(O3)C2C1=O (stereo not drawn)
inactive: [1] 12.8% | [2] 0.4% | [3] 12.9% | [6] 17.5% | [5] 9.3%

CN(C)CCCC1(O)c2ccccc2Sc2cc(Cl)ccc21 (stereo not drawn)
inactive: [1] 12.9% | [2] 12.9% | [3] 17.9% | [6] 12.7% | [5] 25.9%

COC(=O)c1ccc(F)cc1
inactive: [1] -53.9% | [2] -25.9% | [3] -25.5% | [6] -51.6% | [5] -46.3%

C/C(=N\N=P(c1ccccc1)(c1ccccc1)c1ccccc1)C(C)(C)C
inactive: [1] 8.35% | [2] 10.2% | [3] 1.75% | [6] 4.5% | [5] 31.7%
